# High-throughput results deposited in PubChem by Broad Institute.
# An excerpt weighted towards active compounds, which were near 2.4% of everything screened.
# Pf Dd2 inh – blocks growth of Plasmodium falciparum Dd2 parasites | activity change, % at 10 µM | P. falciparum Dd2 growth, SYBR Green, 72 h; hits give low values | hit rate 2.3% among 94,000; in the data active = activity change below about -80%
# C diff growth – inhibitors of Clostridium difficile growth; Clostridium difficile clinical isolate growth, OD600, 24 h; hits give low values; growth activity, negative = inhibition, % at 16 µg/mL (by protocol); hit rate 0.25% among 86,000; AID 1259249;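 active = mean growth activity at or below -80% and every replicate also at or below -80%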;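 also: 0% = DMSO wells and -100% = levofloxacin 16 µg/mL wells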
# * hit, by the source's call; u = inconclusive; x = no result shown; ! = not confirmed by another sample.
SMILES,Pf Dd2 inh,C diff growth
COc1ccc2c3c(n(C)c2c1)[C@H](CO)N(CC1CCCC1)CC31CCN(C(=O)Nc2ccccc2)CC1,-66,48
C[C@@H]1CCCCO[C@H](CN(C)Cc2ccccc2)[C@@H](C)CN([C@H](C)CO)C(=O)c2cc(NC(=O)CCCCCC(=O)Nc3ccccc3N)ccc2O1,-83*,-1
COc1ccc2c3c(n(C)c2c1)[C@H](CO)N(Cc1ccc(F)cc1)CC31CN(CC2CC2)C1,-13,13
N#Cc1cccc(-c2ccc3c(c2)[C@@H]2[C@@H](CCN2Cc2cncnc2)[C@@H](CO)N3)c1,-53,-12
C[C@@H]1CN([C@H](C)CO)C(=O)c2c(c3ccccc3n2C)-c2ccccc2CO[C@@H]1CN(C)Cc1ccc(Oc2ccccc2)cc1,-71,10
C[C@@H]1CN([C@@H](C)CO)C(=O)c2cccc(NC(=O)c3cnccn3)c2O[C@H]1CN(C)Cc1ccc(Cl)c(Cl)c1,-83*,-16
C[C@H](CO)N1C[C@H](C)[C@@H](CN(C)S(=O)(=O)c2ccc(Cl)cc2)OCCCC[C@H](C)Oc2ccc(NC(=O)Cc3ccccc3)cc2C1=O,-41,6
CCC(=O)N1CC2(C1)CN(C(=O)CN1CCOCC1)[C@@H](CO)c1c2c2ccc(OC)cc2n1C,22,-4
O=C(C[C@@H]1C[C@@H]2c3cc(NC(=O)Cc4ccncc4)ccc3O[C@@H]2[C@H](CO)O1)NCc1ccccc1,-39,x
O=C(N[C@H]1CC[C@H](CCn2cc(-c3cccnc3)nn2)O[C@@H]1CO)c1ccccc1F,-12,x
C[C@@H]1CCCCO[C@@H](CN(C)C(=O)Nc2ccc(C(F)(F)F)cc2)[C@@H](C)CN([C@H](C)CO)C(=O)c2cc(NC(=O)CCCCCC(=O)Nc3ccccc3N)ccc2O1,-35,7
CN(C)C(=O)c1cccc(-c2ccc3c(c2)[C@H]2[C@H](CCN2C(=O)C2CC2)[C@@H](CO)N3)c1,-94*,0
C[C@@H]1CN([C@@H](C)CO)C(=O)c2cc(C#Cc3ccccc3F)cnc2O[C@@H]1CN(C)C(=O)c1ccc2c(c1)OCO2,-49,-5
C[C@H](CO)N1C[C@H](C)[C@@H](CN(C)Cc2ccc(C(=O)Nc3ccccc3N)cc2)Oc2ccc(NC(=O)Nc3ccc4c(c3)OCO4)cc2CC1=O,-83*,13
COc1cccc(-c2ccc([C@H]3[C@H]4CN(C(=O)C5CCC5)CC(=O)N4[C@H]3CO)cc2)c1,-6,-1
COc1ccc2c3c(n(C)c2c1)[C@H](CO)N(Cc1ccc(F)cc1)CC31CCN(CC2CC2)CC1,-84*,1
Cc1ccc(S(=O)(=O)N(C)C[C@H]2Oc3c(NS(=O)(=O)c4c(C)noc4C)cccc3C(=O)N([C@H](C)CO)C[C@H]2C)cc1,-19,-12
COc1cccc(CN2[C@H](CO)[C@@H](c3ccccc3)C23CN(Cc2ccccc2OC)C3)c1,-90*,20
C[C@H]1CCCCO[C@H](CN(C)CC2CCCCC2)[C@@H](C)CN([C@@H](C)CO)C(=O)c2cc(NC(=O)Nc3cccc4ccccc34)ccc2O1,-85*,-3
C[C@H]1CN([C@@H](C)CO)C(=O)Cc2cc(NC(=O)CCCCCC(=O)Nc3ccccc3N)ccc2O[C@@H]1CN(C)S(=O)(=O)c1ccc(Cl)cc1,-48,x
C[C@@H]1CCCCO[C@@H](CN(C)C(=O)Nc2ccc(F)cc2)[C@H](C)CN([C@H](C)CO)C(=O)c2cc(NC(=O)c3ccncc3)ccc2O1,-7,0
COc1ccccc1S(=O)(=O)N(C)C[C@H]1Oc2cc(/C=C/c3ccccc3)ccc2S(=O)(=O)N([C@H](C)CO)C[C@H]1C,-50,1
COc1ccc(NC(=O)Nc2cccc3c2O[C@H](CN(C)C(=O)Nc2cccc4ccccc24)[C@@H](C)CN([C@H](C)CO)C3=O)cc1,-32,-5
C[C@@H]1CN([C@@H](C)CO)C(=O)c2cc(NC(=O)Nc3ccc(F)cc3)ccc2O[C@@H](C)CCCCO[C@@H]1CN(C)S(=O)(=O)c1ccc(Cl)cc1,u,4
CCCN(C)C[C@@H]1Oc2cc(C#Cc3cccnc3)ccc2S(=O)(=O)N([C@H](C)CO)C[C@@H]1C,-88*,-3
CC(=O)N1[C@@H](CO)[C@@H]2c3ccccc3N(C(=O)c3ccccc3)C[C@@H]21,2,9
COc1cccc(CN2C[C@@H]3N[C@H](C2)C3c2ccc(-c3ccccc3C)cc2)c1 (stereo partly drawn),8,-96*
COc1ccc(NC(=O)Nc2ccc3c(c2)C(=O)N([C@H](C)CO)C[C@H](C)[C@H](CN(C)S(=O)(=O)c2ccc(OC)cc2)OCCCC[C@H](C)O3)cc1,-45,0
